Results from ChEMBL document CHEMBL3988442, “University of Dundee, Small-Polar-MMV Screening Library” (2021).
For some assays here: Potency and affinity values are given separately.

What was measured:
Set-up in all cases: scale not given: direction of the effect not stated beside the values
[1] = biological target: Protein translocase subunit SecA (Escherichia coli (strain K12)) (UniProt P10408); assay: Assay to Identify E. coli SecA ATPase Inhibitors; assay type: functional; conditions: 30 µM
[2] = biological target: T1, Ubiquitin-activating enzyme e1, putative (Leishmania donovani (strain BPK282A1)) (UniProt E9BSI1); assay: Leishmania donovani Ubiquitin Activating Enzyme (LdE1); assay type: functional; conditions: 30 µM
T1 sequence (whole entry): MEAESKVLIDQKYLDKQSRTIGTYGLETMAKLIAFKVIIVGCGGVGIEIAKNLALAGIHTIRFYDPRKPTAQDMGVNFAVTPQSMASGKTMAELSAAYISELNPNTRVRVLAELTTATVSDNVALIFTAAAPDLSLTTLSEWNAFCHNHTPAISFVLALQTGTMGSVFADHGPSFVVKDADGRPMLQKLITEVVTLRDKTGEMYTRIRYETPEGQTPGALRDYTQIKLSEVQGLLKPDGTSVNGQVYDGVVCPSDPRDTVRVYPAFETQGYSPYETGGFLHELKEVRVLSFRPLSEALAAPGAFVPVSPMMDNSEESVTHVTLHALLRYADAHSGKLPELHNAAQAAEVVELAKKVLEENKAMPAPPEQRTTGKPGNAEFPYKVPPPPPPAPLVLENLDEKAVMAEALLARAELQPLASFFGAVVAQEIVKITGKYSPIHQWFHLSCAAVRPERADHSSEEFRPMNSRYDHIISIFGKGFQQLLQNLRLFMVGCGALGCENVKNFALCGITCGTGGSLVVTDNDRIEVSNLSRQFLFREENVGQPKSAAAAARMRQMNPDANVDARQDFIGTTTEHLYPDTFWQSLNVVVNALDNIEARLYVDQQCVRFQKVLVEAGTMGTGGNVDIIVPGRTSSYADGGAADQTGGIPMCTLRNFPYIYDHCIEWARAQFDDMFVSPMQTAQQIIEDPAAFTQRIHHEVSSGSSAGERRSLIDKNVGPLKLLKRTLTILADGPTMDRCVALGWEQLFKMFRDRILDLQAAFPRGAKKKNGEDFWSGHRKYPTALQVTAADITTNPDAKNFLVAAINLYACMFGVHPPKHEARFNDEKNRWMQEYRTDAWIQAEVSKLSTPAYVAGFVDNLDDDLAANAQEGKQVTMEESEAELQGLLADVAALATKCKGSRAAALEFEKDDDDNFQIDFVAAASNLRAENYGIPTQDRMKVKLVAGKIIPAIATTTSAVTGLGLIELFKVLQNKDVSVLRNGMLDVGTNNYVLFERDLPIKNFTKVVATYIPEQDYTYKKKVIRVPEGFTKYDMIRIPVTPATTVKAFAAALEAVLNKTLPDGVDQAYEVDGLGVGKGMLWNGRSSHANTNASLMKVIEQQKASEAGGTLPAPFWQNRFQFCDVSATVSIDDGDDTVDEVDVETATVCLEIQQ

[3] = biological target: AMP-activated protein kinase, AMPK (Homo sapiens) (UniProt P54646+O43741+P54619+Q9UGJ0+Q9Y478+Q13131+Q9UGI9); assay: AMP-dependent Kinase enzyme assay. An in vitro enzyme assay that detects ADP turnover that is directly proportional to AMPK activity. This uses naive AMPK that is activated during the assay with MK-8722; assay type: functional; conditions: 30 µM
[4] = biological target: Sialic acid-binding Ig-like lectin 9 (Homo sapiens) (UniProt Q9Y336); assay: Hs-Siglec9 ALPHAscreen SOP 20170721; conditions: 10 µM
Sequence of Sialic acid-binding Ig-like lectin 9 (Homo sapiens) (Q9Y336 whole entry): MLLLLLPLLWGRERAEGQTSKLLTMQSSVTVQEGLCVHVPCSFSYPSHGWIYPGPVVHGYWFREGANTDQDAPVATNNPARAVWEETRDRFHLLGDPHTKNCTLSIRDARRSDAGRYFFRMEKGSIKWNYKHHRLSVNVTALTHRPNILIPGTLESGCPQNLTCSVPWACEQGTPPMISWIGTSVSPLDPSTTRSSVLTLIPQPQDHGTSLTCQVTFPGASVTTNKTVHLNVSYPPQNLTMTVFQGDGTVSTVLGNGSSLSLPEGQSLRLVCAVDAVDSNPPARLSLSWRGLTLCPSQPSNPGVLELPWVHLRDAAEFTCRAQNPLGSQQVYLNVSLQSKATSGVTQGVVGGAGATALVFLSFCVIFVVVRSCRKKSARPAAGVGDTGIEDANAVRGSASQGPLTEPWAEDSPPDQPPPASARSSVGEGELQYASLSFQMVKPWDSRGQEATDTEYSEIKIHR

[5] = tested on: Trypanosoma cruzi; assay: Trypanosoma cruzi phosphomannomutase and mannose-1-phosphate guanylyltransferase assay; assay type: functional; conditions: 10 µM
[6] = biological target: T2, Arginase-2, mitochondrial (Homo sapiens) (UniProt P78540); assay: in vitro enzyme assay to detect the production of urea directly proportional to the activity of Arginase II; assay type: functional; conditions: 33.3 µM; also: in the data most compounds retested in dose-response had high values
T2 sequence (whole entry): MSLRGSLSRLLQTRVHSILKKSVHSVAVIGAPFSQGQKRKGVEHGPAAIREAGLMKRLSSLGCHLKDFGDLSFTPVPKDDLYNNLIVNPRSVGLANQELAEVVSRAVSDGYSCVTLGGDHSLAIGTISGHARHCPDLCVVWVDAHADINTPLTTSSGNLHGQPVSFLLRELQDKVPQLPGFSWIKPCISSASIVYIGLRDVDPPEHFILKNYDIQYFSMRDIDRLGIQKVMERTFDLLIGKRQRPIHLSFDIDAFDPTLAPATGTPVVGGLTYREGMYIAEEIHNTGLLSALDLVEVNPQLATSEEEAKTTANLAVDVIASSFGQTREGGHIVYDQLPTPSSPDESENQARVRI

[7] = biological target: T3, Proteasome subunit beta (Trypanosoma cruzi) (UniProt O96673); assay: Trypanosoma cruzi proteasome chymotrypsin-like activity (TcProtChymo) assay.; also: in the data most compounds retested in dose-response had high values; assay type: functional; conditions: 9.37 µM
T3 sequence (whole entry): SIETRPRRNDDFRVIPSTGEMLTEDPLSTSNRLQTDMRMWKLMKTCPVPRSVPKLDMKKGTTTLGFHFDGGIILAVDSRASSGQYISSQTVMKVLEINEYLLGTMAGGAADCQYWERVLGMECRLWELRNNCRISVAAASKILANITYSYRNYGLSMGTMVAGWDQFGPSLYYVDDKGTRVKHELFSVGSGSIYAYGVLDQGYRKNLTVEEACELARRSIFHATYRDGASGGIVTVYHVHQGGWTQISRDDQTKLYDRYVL

[8] = species on record: Homo sapiens; assay: To identify inhibition of the IFN signalling (Jak-Stat) pathway via expression of an eGFP reporter gene under the control of an IFN-stimulated response element (ISRE) containing MxA promoter.; assay type: functional; conditions: 30 µM
[9] = biological target: T4, Tyrosyl-tRNA synthetase, putative (Trypanosoma cruzi (strain CL Brener)) (UniProt Q4DSP6); assay: Trypanosoma cruzi tyrosyl tRNA synthetase (TcYRS) _High Tyrosine SOP; assay type: functional; conditions: 30 µM; also: in the data most compounds retested in dose-response had high values
T4 sequence (whole entry): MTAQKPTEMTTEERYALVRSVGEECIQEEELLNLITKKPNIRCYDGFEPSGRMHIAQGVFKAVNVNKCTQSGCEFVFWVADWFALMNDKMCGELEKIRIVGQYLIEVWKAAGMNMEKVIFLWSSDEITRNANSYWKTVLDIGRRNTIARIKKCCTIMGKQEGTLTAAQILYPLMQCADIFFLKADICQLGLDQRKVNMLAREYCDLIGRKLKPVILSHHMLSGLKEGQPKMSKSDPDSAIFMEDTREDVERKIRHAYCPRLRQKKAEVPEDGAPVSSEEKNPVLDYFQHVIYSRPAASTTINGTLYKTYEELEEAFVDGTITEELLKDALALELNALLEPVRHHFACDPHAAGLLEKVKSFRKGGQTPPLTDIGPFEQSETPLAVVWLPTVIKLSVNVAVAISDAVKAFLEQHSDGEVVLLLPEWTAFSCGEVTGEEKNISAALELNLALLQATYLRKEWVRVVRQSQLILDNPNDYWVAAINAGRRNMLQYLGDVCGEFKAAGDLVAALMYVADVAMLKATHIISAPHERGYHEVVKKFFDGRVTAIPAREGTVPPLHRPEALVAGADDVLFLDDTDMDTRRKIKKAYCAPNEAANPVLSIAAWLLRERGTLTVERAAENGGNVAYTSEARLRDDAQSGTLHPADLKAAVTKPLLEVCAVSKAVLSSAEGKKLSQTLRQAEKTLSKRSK

[10] = biological target: T4, Tyrosyl-tRNA synthetase, putative (Trypanosoma cruzi (strain CL Brener)); assay: Trypanosoma cruzi tyrosyl tRNA synthetase (TcYRS) SOP; assay type: functional; conditions: 30 µM
[11] = biological target: Chromo domain-containing protein 1 (Saccharomyces cerevisiae (strain ATCC 204508 / S288c) (Baker's yeast)) (UniProt P32657); assay: ScCHD-1 Enzyme Inhibition Assay; assay type: functional; conditions: 30 µM; also: in the data most compounds retested in dose-response had high values
Sequence of Chromo domain-containing protein 1 (Saccharomyces cerevisiae (strain ATCC 204508 / S288c) (Baker's yeast)) (P32657 whole entry, the tested form may be a part): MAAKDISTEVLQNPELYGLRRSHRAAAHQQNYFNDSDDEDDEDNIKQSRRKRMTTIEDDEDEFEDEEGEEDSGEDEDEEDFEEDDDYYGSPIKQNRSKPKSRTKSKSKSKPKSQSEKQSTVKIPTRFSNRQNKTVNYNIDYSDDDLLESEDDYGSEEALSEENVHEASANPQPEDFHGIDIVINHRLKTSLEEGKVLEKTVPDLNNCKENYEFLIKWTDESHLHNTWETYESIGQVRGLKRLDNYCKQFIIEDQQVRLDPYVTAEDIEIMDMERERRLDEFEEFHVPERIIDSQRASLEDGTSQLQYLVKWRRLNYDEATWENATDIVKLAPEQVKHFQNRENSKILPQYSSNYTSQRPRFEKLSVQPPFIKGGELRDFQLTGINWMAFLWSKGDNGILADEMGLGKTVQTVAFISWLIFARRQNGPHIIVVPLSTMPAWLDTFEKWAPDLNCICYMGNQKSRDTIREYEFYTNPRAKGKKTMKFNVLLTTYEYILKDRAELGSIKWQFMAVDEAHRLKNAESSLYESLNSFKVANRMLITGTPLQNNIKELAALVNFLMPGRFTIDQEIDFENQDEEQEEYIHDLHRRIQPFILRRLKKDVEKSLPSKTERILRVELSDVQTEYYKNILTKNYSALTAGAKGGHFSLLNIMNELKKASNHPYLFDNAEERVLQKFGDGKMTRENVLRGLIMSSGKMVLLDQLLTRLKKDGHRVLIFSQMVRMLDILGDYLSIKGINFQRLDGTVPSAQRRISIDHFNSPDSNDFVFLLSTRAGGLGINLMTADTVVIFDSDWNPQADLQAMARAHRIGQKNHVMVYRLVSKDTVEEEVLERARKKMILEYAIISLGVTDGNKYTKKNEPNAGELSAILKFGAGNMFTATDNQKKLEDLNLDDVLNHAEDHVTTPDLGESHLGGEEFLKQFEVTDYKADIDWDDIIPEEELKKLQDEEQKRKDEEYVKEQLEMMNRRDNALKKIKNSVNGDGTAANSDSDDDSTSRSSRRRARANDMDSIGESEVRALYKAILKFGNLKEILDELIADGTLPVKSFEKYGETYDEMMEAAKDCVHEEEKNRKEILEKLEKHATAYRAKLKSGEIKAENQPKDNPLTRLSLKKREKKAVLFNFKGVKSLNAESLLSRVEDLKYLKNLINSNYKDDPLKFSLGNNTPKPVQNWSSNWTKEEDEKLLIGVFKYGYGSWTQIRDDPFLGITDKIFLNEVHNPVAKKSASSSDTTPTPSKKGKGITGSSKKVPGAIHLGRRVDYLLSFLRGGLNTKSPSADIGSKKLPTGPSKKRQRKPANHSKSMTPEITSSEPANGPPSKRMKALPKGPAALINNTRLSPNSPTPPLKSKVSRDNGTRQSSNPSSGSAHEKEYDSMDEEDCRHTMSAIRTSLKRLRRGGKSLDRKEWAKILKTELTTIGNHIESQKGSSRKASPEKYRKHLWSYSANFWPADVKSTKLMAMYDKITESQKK

Sequence of Protein translocase subunit SecA (Escherichia coli (strain K12)) (P10408 whole entry): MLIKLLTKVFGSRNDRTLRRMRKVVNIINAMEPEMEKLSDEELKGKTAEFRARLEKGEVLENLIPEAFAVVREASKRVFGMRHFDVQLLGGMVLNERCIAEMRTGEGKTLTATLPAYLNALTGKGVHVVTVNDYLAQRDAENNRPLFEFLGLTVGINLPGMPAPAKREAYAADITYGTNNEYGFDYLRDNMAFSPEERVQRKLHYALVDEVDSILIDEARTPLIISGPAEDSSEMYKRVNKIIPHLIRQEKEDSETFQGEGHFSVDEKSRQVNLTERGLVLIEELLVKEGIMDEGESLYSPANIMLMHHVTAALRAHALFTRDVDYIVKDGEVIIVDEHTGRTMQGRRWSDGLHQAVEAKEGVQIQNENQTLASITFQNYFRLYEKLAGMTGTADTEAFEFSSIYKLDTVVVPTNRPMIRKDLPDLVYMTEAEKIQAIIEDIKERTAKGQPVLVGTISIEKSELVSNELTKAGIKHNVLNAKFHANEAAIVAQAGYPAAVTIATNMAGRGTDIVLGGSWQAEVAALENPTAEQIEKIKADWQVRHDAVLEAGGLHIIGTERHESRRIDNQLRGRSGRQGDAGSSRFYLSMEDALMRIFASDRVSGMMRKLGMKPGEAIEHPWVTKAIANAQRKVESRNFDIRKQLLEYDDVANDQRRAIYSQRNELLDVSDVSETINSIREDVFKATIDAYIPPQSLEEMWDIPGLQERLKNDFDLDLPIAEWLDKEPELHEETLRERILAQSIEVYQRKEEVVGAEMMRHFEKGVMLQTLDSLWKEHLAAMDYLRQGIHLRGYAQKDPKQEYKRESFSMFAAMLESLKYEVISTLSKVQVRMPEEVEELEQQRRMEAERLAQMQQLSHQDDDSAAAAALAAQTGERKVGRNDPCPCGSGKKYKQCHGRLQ

SMILES | Percent Effect [1] [%] | Percent Effect [2] [%] | Percent Effect [3] [%] | Percent Effect [4] [%] | Percent Effect [5] [%] | Percent Effect [6] [%] | Percent Effect [7] [%] | Percent Effect [8] [%] | Percent Effect [9] [%] | Percent Effect [10] [%] | Percent Effect [11] [%]
CCN(CC)C(CNS(=O)(=O)c1ccc(C(=O)NC)cc1)c1ccco1 (configuration not stated) | -3.83 | 5.41 | 3.15 | -5.57 | -5.47 | -1.67 | 18.5 | 13.1 | 9.9 | 6.1 | 7.75
CN(CCN1CCOCC1)C(=O)CCCc1ccccc1 | -3.72 | 0 | 3.21 | 3.74 | 4.38 | -3.55 | 13.9 | -19 | 5.32 | 5.2 | 0.287
CC(=O)NCC(=O)N1Cc2nccn2CC(CN2CCCC2)C1 (configuration not stated) | -4.42 | 5.41 | 1.1 | -2.08 | -5.77 | 0.955 | 19.6 | 5.21 | 6.49 | 10.3 | -0.00691
N#Cc1ccnc(N2CCN(C(=O)NC3CCS(=O)(=O)C3)CC2)c1 (configuration not stated) | -2.8 | 16.2 | -36.1 | 7.69 | -0.464 | -0.185 | 9.87 | 14.6 | 7.92 | 23.2 | -5.46
CN(C)C(=O)[C@@H]1CCO[C@@H]2CCN(CCc3ccccc3)C[C@@H]21 | -1.12 | 10.8 | -3.68 | 0.659 | 2.15 | 38.8 | 9.21 | 0.342 | -4.95 | 15.8 | -6.78
CCn1nccc1CNC(=O)C(C)n1cc2c(n1)c(C)nn2C (configuration not stated) | -5.47 | 20 | -7.37 | 0.228 | 0.197 | -11.4 | 10.5 | 2.05 | 5.29 | 12.8 | -12.4
COc1ccc(C2(CNC(C)c3nnc(C)o3)CCCCC2)cc1 (configuration not stated) | -1.33 | -8.11 | -8.86 | 6.11 | 8.69 | -4.76 | 6.03 | 5.78 | 0.529 | 0 | 0.233
c1ccc(Oc2cc(CNCC3CNc4ccnn4C3)ccn2)cc1 (configuration not stated) | -2.02 | 11.4 | -0.557 | -0.022 | 5.85 | 2.37 | 11.7 | 11.8 | 19.8 | 20.2 | -13.3
O=C(c1cnccn1)N1CCc2ncnc(-c3cccnc3)c2CC1 | -5.31 | 2.67 | -1.38 | -1.29 | 0.386 | -43.5 | 6.33 | -9.47 | 0 | 5 | -3.12
Cc1cnn(CCNCc2ccccc2OCc2cccnc2)c1 | -4.98 | -3.8 | 2.64 | 6.26 | -1.95 | 1.5 | 17 | 5.87 | 5.21 | 5.06 | -13
CNC(=O)CS(=O)(=O)C1CCN(S(=O)(=O)c2ccccc2Br)CC1 | 1.17 | 0 | 4.03 | 13.4 | 4.5 | 5.46 | 2.31 | 26.1 | 1.07 | 2.5 | -0.751
Clc1ccc2cccnc2c1CN1CCCC(Cn2cncn2)C1 (configuration not stated) | -4.92 | 0 | -3.69 | 7.75 | 0.279 | 1.66 | 12 | 18.1 | 7.92 | 13.4 | 3.69
Cc1ccc(C(=O)N2CCCC(NC(=O)C(C)C)C2)c(O)c1 (configuration not stated) | -4.49 | 16.2 | -12.8 | 11.8 | 3.87 | -4.41 | 11.9 | 6.82 | 8.37 | 25.9 | -10.5
CC(C)N(CC(N)=O)Cc1csc(Cc2ccccc2)n1 | -3.88 | 12.7 | 0.223 | -4.46 | -6.7 | 0 | 5.82 | 41.7 | -1.48 | 11.4 | -6.32
O=C(c1ccncc1F)N1CCc2ncnc(-c3ccncc3)c2CC1 | -6.29 | 5.41 | -2.05 | -1.21 | -5.38 | -0.955 | 10.7 | 14 | 1.08 | 7.69 | 0.761
CCn1cnnc1C1CCN(C(=O)c2cnc(C3CC3)s2)CC1 | -2.76 | 17.7 | -5.9 | 9.8 | 0.85 | -2.28 | 3.52 | -10.4 | 6.4 | 13.9 | -4.8
CC(C)c1nc(C2CCCN2CCc2ccncc2)no1 (configuration not stated) | -3.81 | 0 | 6.93 | -0.839 | -2.25 | -0.356 | 13 | 27 | 2.91 | -4.88 | -0.507
CCc1noc(C2CCCCN2C(=O)c2ccn(C3CCCC3)n2)n1 (configuration not stated) | -3.89 | 20 | -10.1 | -4.33 | 5.89 | -15.3 | 13.7 | 24.3 | 9.52 | 12.8 | -15.7
O=C(C1CCN(c2snc3ccccc23)CC1)N1CCCCCC1 | 1.1 | 24.1 | 2.83 | -3.46 | -0.923 | -4.52 | 13.7 | 59.6 | 5.21 | 7.59 | -21.3
O=C(CCc1ccccc1)N1CCC(N2CCNC2=O)CC1 | -4.14 | 7.79 | 3.48 | -3.35 | -4.6 | 1.47 | 6.06 | 15.5 | 3.81 | 14.1 | -13.9
O=C1CC2(CCN(S(=O)(=O)C3CC3)C2)CN1c1cncnc1 (configuration not stated) | 1.95 | 16 | -1.36 | -1.59 | 1.54 | -50.7 | 9.74 | 5.32 | 6.25 | 27.5 | -4.67
Cc1nccn1C1CCCN(C(=O)c2ccc(N(C)C)nc2)C1 (configuration not stated) | -4.63 | 7.89 | -3.59 | 3.06 | 6.26 | -1.08 | 7.36 | 7.13 | 7.39 | 18.5 | -0.744
